# Assay results as given in PubChem BioAssay (EPA / NIEHS).
# Inconclusive results are not listed. The source made the active and inactive calls. Rule for the calls: active = hit-call score of the fitted dose curve at least 0.9, where 1 is the maximum; inconclusive = response in the unintended direction; inactive = score below 0.9.
# Legend:
# [1] = molecular target: Neuropeptide Y receptor type 2 (Homo sapiens) (UniProt P49146); assay: NVS_GPCR_hNPY2: NovaScreen (NVS) G Protein-Coupled Receptor Assay for human Neuropeptide Receptor Y2 (NPY2) (AID 2283277)
# Neuropeptide Y receptor type 2 (Homo sapiens), sequence (P49146 whole entry, looked up): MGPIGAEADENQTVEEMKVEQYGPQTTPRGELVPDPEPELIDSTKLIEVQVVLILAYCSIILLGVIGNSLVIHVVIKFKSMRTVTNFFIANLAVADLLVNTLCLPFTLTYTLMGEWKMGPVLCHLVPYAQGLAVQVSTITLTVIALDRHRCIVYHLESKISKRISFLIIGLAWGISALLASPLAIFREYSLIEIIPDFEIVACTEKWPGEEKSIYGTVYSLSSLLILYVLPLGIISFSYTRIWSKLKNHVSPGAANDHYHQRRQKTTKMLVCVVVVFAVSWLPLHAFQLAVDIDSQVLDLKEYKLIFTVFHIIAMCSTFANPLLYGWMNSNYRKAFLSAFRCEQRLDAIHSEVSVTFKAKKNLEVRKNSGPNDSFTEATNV
# In short: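 Radioligand binding on membranes extracted from SK-N-MC cells, cell-free, read 1 h after dosing by filter-based scintillation counting. Loss of signal vs DMSO. Primary screen in duplicate at 25 uM; actives followed up in concentration-response up to 50 uM.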
# [2] = molecular target: human Neurotensin Receptor (NTS), NTSR1 (gene 4923) (UniProt P30989); assay: NVS_GPCR_hNTS: NovaScreen (NVS) G Protein-Coupled Receptor Assay for human Neurotensin Receptor (NTS) (AID 2283279)
# human Neurotensin Receptor (NTS), NTSR1 (gene 4923), sequence (P30989 whole entry, looked up): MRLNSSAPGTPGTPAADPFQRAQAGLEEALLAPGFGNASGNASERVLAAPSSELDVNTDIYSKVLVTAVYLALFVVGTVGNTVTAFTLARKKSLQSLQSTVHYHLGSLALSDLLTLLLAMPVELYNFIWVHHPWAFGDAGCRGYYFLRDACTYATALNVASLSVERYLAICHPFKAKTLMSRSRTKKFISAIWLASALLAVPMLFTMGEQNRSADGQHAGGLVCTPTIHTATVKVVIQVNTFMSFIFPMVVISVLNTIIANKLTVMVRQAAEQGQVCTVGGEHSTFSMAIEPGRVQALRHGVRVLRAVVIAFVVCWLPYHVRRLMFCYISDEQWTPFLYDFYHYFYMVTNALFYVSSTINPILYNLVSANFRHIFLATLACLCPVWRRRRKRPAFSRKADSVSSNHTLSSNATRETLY
# In short: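 Radioligand displacement on human NTSR1 protein from CHO cells, cell-free, 1 h, filter-based scintillation counting. Primary screen at 25 uM in duplicate; hits rerun in concentration-response up to 50 uM.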
# [3] = test system: 5-hydroxytryptamine receptor 2C (pig); assay: NVS_GPCR_p5HT2C: NovaScreen (NVS) G Protein-Coupled Receptor Assay for pig Serotonin, 5-Hydroxytryptamine Receptor 2C (5HT2C) (AID 2283288)
# Protocol: NVS_GPCR_p5HT2C is a biochemical, single-readout assay that uses extracted gene-proteins from Pig choroid plexus membranes in a tissue-based cell-free assay. Measurements were taken 1 hour after chemical dosing in a 48-well plate.NVS_GPCR_p5HT2C is one of one assay component(s) measured or calculated from the NVS_GPCR_p5HT2C assay. It is designed to make measurements of radioligand binding, a form of binding reporter, as detected with scintillation counting signals by Filter-based radiodetection technology.Data from the assay component NVS_GPCR_p5HT2C was analyzed into 1 assay endpoint. This assay endpoint, NVS_GPCR_p5HT2C, was analyzed in the positive analysis fitting direction relative to DMSO as the negative control and baseline of activity. Using a type of binding reporter, loss-of-signal activity can be used to understand changes in the binding as they relate to the gene HTR2C. Furthermore, this assay endpoint can be referred to as a primary readout, because the performed assay has only produced 1 assay endpoint. To generalize the intended target to other relatable targets, this assay endpoint is annotated to the gpcr intended target family, where the subfamily is rhodopsin-like receptor. […]
smiles,measurement,setting,value
C=C(C)C(=O)[O][Sn]([CH2]CCC)([CH2]CCC)[CH2]CCC,AC50,[1],14.8 µM (active)
CC(=O)[O][Hg][c]1ccccc1,AC50,[1],8.48 µM (active)
Oc1cccc2cccnc12,outcome,[2],inactive
CCC(=O)C(CC(C)N(C)C)(c1ccccc1)c1ccccc1 (stereo not given),AC50,[3],1.91 µM (active)
CCOC(=O)Nc1cccc(OC(=O)Nc2ccccc2)c1,AC50,[3],20.3 µM (active)
